The text below walks through data of PubChem BioAssay (NCATS).

A number with no mark means an inactive call. Results filed as inconclusive are left out. Activity calls are given as the source filed them. Unless noted, calls follow the shape of the dose curve; as a rule, active = well fitted curve in the direction sought with a large enough effect; inconclusive = small, poorly fitted or top-dose-only effect, or another doubt; inactive = no such curve, though single readings can be large; an effect the other way counts as inactive or inconclusive. Starred links: 1 amine or outer side, 2 acyl side, 3 side chain; linkers in the order of their positions; H or OH if unused. Positions of bridges follow the written chain, without caps; N, C: chain ends. Non-standard residues stand in square brackets, D forms with d. Residues, ends and D or L forms follow the SMILES beside them. *: point of attachment. X1 = NC1=N[C@@H](O)C[C@@H]([C@@H](N[*:1])C(=O)[*:2])N1; ΔAla(Z-3-ureido) = NC(=O)N/C=C(\N)C(=O)O; β3hOrn = NCCC[C@H](N)CC(=O)*; Dap = NC[C@H](N)C(=O)O Some results are limits rather than exact numbers.

The nature of experiment [1]: AP1 Signaling Pathway (AID 357; active = well fitted curve in either direction with a large enough effect, not every such curve was filed as active;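 also: ME-180 reporter cells stimulated with EGF at its EC50 level; % is scaled to controls: 0 for no effect and ±100 for the full control effect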). An outline of the steps: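 Read-out was the 460nm/530nm emission ratio (excitation 405nm) after CCF4 loading for 2.5 hours at room temperature. Cells carried an AP-1-driven beta-lactamase reporter, were stimulated with EC50 EGF plus compound for 5 hours, and AC50 values came from titrations.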
Experiment [2] in a line: Stat Signaling Pathway (AID 446; active = well fitted curve in either direction with a large enough effect, not every such curve was filed as active;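 also: ME-180 cervical cancer cells given 40 pM IL-6 alongside compound; SIE-controlled beta-lactamase reporter measured as 460/530 nm FRET emission ratio; % is scaled to controls: 0 for no effect and ±100 for the full control effect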). An outline of the steps:
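FRET read-out (405 nm excitation, 460/530 nm emission) of a beta-lactamase reporter under a STAT-inducible element in ME-180 cervical carcinoma cells. Cells with compound receive 40 pM IL-6 for 5 h. Values are normalised to AC90 stimulation and AC90 JAK-inhibitor controls.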

In experiment [3] the target is Glucocorticoid receptor (Homo sapiens) (UniProt P04150). As to the kind of experiment: GR-GFP Redistribution (AID 450;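 active = compounds whose dose series gives a full or clear partial fitted curve of increased nuclear translocation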; also: potency is read from the fitted curve at half-maximal effect). The following applies: U2OS GR-GFP nuclear translocation, laser cytometry, 2 h.
Chain of Glucocorticoid receptor (Homo sapiens) (P04150 whole entry, looked up, the tested form may be a part): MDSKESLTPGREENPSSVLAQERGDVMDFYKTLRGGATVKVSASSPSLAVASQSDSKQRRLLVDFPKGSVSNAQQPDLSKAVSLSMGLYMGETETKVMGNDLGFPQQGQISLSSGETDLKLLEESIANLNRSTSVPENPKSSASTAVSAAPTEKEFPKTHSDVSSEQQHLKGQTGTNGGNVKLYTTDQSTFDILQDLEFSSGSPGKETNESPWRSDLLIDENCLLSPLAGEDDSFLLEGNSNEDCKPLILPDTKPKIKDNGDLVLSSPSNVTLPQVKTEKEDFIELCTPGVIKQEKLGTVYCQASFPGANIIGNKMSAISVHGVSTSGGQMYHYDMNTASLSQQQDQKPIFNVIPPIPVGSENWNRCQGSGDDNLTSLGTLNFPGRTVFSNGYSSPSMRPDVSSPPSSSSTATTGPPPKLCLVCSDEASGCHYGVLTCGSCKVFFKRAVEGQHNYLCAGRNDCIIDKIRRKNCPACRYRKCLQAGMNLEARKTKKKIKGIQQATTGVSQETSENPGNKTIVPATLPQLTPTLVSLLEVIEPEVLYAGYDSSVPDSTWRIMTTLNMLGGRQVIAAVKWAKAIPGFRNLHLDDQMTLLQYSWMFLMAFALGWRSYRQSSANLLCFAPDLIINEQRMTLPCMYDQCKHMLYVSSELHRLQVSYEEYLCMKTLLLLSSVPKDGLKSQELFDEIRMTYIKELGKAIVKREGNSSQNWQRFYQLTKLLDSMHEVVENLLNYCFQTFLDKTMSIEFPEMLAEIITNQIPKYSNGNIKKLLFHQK
Experiment [4] has the same target. As to the kind of experiment: GR-EFC Redistribution (AID 451; calls by dose curve; also: potency is read from the fitted curve at half-maximal effect). The following applies: CHO-K1 GR-EFC translocation, beta-gal luminescence, 2 h. The method, boiled down: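 CHO-K1 cells expressing nuclear EA and GR-ED fragments of b-gal; compounds titrated up to 46 uM final, 2 h at 37 C. GR nuclear translocation read as complemented b-gal luminescence after 1 h RT detection.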

Experiment [5] has as its target Mitogen-activated protein kinase 10 (Mus musculus) (UniProt Q61831). As to the kind of experiment: JNK3 AlphaScreen Assay (AID 530; active = well fitted curve in either direction with a large enough effect, not every such curve was filed as active;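 also: kinase came from lysate of stimulated human HepG2 cells; signal reports phosphorylation of biotinylated GST-cJun 1-79 at Ser73 with 10 µM ATP; % is scaled to controls: 0 for no effect and ±100 for the full control effect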). The method, boiled down:
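Activity was read by AlphaScreen after JNK3-containing HepG2 lysate (cytokine pre-activated) phosphorylated biotinylated GST-cJun with 10 uM ATP at room temperature. Phospho-Ser73 cJun antibody with Protein-A acceptor beads provided detection.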

The target of experiment [6] is 3',5'-cyclic-AMP phosphodiesterase 4B (Homo sapiens) (UniProt Q07343). As to the kind of experiment: qHTS Assay for Inhibitors of PDE-IV (AID 607; active = well fitted activation curve with a large enough effect in the main read-out, with a control signal flat, not every such curve was filed as active; also: % of control where 0% means no effect). An outline of the steps:
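Cell-based read-out of cAMP via a modified cyclic nucleotide-gated channel and membrane potential dye (535/590 nm) in HEK293 cells expressing PDE4 endogenously. Compounds tested up to 22.9 uM final; 100 uM RO 20-1724 reference.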
Background: qHTS replaces the single test concentration by a dilution series.

Experiment [7] can be described thus: S16 Schwann cell PMP22 intronic element firefly luciferase assay (AID 624032). Also: nearly all actives have a fitted effect of over 30% in size. Also: potency is read from the fitted curve at half-maximal effect.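 As to activity change, negative = inhibition: plate controls were DMSO for no effect and PTC124 positive control mean for full effect.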 An outline of the steps: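 Rat S16 Schwann cells stably carrying firefly luciferase driven by a PMP22 intronic element, in 10% FBS, treated 24 h at 37 C. ONE-Glo luminescence normalized to PTC124 control and DMSO (0%); curves classed by r2, magnitude and activity.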
Experiment [8] in a line: S16 Schwann cell PMP22 intronic element beta-lactamase assay (AID 624044; calls by dose curve;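 also: 0% = DMSO and -100% = potassium clavulanate positive control; nearly all actives have a fitted effect of over 15% in size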). An outline of the steps:
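Beta-lactamase reporter under a PMP22 intronic regulatory element in stable S16 rat Schwann cells; 24 h compound exposure. 460 nm blue signal normalized between DMSO (0%) and potassium clavulanate, with 535 nm FRET tracking viability; curves classed by r2 and response.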

In the next experiment the test system is 7G8. As to the kind of experiment: qHTS profiling for inhibitors of Plasmodium falciparum proliferation (AID 504749).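 Also: 0% = DMSO vehicle and full inhibition = artemisinin control; nearly all actives have a fitted effect of over 60% in size.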 The following applies: P. falciparum in erythrocytes, SYBR Green DNA, 72 h; series mostly up to 12.8 µM. An outline of the steps: (§1)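 Each compound contacts P. falciparum-infected red blood cells for 72 h at 37 C; lysis buffer (Tris, EDTA, saponin, Triton X, SYBR Green I) is added and fluorescence measured next morning; values normalized to controls.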

A further experiment has as its system ATS95. The experiment is described as above. The following applies: P. falciparum in erythrocytes, SYBR Green DNA, 72 h; series mostly up to 12.8 µM. The method, boiled down: as §1
The next experiment has as its system CP203. The description is as above. The following applies: P. falciparum in erythrocytes, SYBR Green DNA, 72 h; series mostly up to 12.8 µM. The method, boiled down: as §1
For the next experiment, the system named is DIV14. The experiment is described as above. The following applies: P. falciparum in erythrocytes, SYBR Green DNA, 72 h; series mostly up to 12.8 µM. The method, boiled down: as §1
For another experiment, the system named is GB4. The description is as above. The following applies: P. falciparum in erythrocytes, SYBR Green DNA, 72 h; series mostly up to 12.8 µM. The method, boiled down:
as §1

A short description of experiment [9]: NFAT Signaling Pathway (AID 444; active = well fitted curve in either direction with a large enough effect, not every such curve was filed as active;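 also: carbachol stimulus at about its EC50 of 1 µM final; % is scaled to controls: 0 for no effect and ±100 for the full control effect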). The following applies: Jurkat NFAT-bla M1, carbachol, beta-lactamase ratio, 5 h; at 17.2 µM (top of the series) unless noted. The method, boiled down: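 Jurkat cells with NFAT-driven β-lactamase reporter and co-expressed M1 receptor, stimulated with carbachol (final 1 uM, ~EC50), compound titration, 5 h at 37 °C. CCF4 loaded 1 h at RT; 460/530 nm ratio gave %activity and AC50.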

Experiment [10] addresses Cytochrome P450 3A4 (Homo sapiens) (UniProt P08684). As to the kind of experiment: qHTS Assay for Inhibitors and Substrates of Cytochrome P450 3A4 (AID 884). Also: % is scaled to controls: 0 for no effect and ±100 for the full control effect; nearly all actives have a fitted effect of over 50% in size. The method, boiled down:
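Luminescent readout of luciferin produced by CYP3A4 (20 nM) dealkylation of Luciferin-PPXE, 25 uM (its KM). NADPH-driven reaction ran 60 min at RT after 10 min compound preincubation; data scaled to 57 uM ketoconazole as 100% inhibition.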

A short description of experiment [11]: Confirmation and Secondary Assay for Modulators of Hemoglobin Beta Chain Splicing at IVS2 654 locus (AID 910).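 Also: HeLa cells stably carrying EGFP split by mutant beta-globin IVS2-654 intron; % of control where 0% means no effect.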 An outline of the steps:
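HeLa cells stably expressing EGFP interrupted by β-globin IVS2-654 intron, seeded overnight in Opti-MEM/2% FCS, then treated 2 days at 37 °C. Restored splicing read as total peak GFP intensity per well by laser scanning cytometry (488 nm excitation, 500–520 nm emission); 500 nM antisense PNA as control.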

Experiment [12] in a line: Confirmation and Secondary Assay for Modulators of Hemoglobin Beta Chain Splicing at IVS2 705 locus (AID 930).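 Also: HeLa cells stably expressing the EGFP-705 splicing reporter; GFP fluorescence per well restored by corrected splicing of the IVS2-705 intron in EGFP; % of control where 0% means no effect.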 The method, boiled down: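 HeLa cells stably carrying EGFP interrupted by mutant beta-globin intron 2 (IVS2-705) treated 2 days at 37C with compound; 500 nM antisense PNA as control. Correct splicing read as total peak GFP intensity per well by laser-scanning cytometry.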

Chain of 3',5'-cyclic-AMP phosphodiesterase 4B (Homo sapiens) (Q07343 whole entry, looked up): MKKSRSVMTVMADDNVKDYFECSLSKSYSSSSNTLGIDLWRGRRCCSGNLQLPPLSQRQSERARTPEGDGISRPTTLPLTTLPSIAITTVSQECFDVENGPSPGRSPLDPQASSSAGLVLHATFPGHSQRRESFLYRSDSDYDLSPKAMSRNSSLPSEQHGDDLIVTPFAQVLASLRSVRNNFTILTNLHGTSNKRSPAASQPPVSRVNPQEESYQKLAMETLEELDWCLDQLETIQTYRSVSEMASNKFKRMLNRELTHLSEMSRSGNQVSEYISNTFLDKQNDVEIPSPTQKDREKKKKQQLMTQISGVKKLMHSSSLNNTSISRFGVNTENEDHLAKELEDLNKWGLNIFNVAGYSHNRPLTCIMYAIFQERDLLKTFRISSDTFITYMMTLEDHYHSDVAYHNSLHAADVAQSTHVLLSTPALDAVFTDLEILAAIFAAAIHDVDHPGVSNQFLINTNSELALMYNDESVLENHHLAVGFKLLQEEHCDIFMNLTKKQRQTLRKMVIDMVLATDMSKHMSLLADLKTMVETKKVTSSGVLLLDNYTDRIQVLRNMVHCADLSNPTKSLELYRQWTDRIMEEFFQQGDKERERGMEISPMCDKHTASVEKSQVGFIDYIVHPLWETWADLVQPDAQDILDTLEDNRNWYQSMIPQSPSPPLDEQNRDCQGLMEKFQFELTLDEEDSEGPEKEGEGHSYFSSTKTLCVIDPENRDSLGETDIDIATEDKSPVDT
Chain of Cytochrome P450 3A4 (Homo sapiens) (P08684 whole entry, looked up): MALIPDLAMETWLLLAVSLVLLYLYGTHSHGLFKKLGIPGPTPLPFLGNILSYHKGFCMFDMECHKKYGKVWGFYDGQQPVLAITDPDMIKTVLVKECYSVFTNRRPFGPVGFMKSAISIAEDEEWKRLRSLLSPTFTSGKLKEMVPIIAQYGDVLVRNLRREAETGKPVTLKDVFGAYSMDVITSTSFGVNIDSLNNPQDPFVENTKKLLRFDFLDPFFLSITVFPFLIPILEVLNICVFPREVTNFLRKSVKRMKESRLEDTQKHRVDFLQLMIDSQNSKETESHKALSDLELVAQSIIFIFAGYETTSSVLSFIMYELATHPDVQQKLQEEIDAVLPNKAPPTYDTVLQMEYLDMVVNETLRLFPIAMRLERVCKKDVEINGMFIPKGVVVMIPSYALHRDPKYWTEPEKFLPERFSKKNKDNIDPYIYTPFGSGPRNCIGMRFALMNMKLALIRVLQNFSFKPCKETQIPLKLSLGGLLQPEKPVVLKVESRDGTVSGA

Regarding `C#C[C@]1(O)CC[C@@H]2[C@H]3CCC4=CCCC[C@@H]4[C@@H]3CC[C@@]21C`, the molecule was called inactive in experiment [1], in [2] and in experiment [6]. Further, the Potency in [3] is above 20.6 µM; in experiment [4] it was above 20.6 µM; in [7], 5.49 µM (active). Further, the Potency result (in experiment [5]; in experiment [8]; in the experiment on 7G8; in the experiment on ATS95; with CP203; with DIV14) was “inactive” each time. The Potency result in the experiment on GB4 was “inactive”.

Consider `CCOC(=O)O[C@@H](C)OC(=O)[C@@H]1N2C(=O)[C@@H](NC(=O)[C@@H](N)c3ccccc3)[C@H]2SC1(C)C`, for which the molecule was called inactive in [1] and in experiment [6]. In addition, in [9], the activity change, negative = inhibition was -4.72%. Further, the Potency entry (in experiment [5]; in experiment [8]; in the experiment on 7G8; with ATS95; with CP203; in the experiment on DIV14) was “inactive” throughout. In the experiment on GB4, the Potency entry is “inactive”.

On to `CC(=O)O[C@H]1C[C@H]2CC[C@@H]3[C@@H](CC[C@]4(C)[C@H](OC(C)=O)[C@H]([N+]5(C)CCCCC5)C[C@@H]34)[C@]2(C)C[C@H]1[N+]1(C)CCCCC1`, for which the result in experiment [1], in experiment [2] and in [6] was inactive. For the same molecule, the Potency in experiment [3] and in [4] was above 20.6 µM each time. For the same molecule, the Potency entry in [5] was “inactive”.

Regarding `C=CCO[C@@H](Cn1ccnc1)c1ccc(Cl)cc1Cl`, the result in experiment [1], in [2] and in experiment [6] was inactive. Moreover, the Potency in experiment [3] and in experiment [4] was above 20.6 µM each time.

On to `NCCC[C@H](N)CC(=O)N[C@H]1CNC(=O)[C@@H]([C@@H]2C[C@H](O)N=C(N)N2)NC(=O)/C(=C/NC(N)=O)NC(=O)[C@@H](CO)NC(=O)[C@@H](CO)NC1=O` (β3hOrn-[Dap][dS][dS][ΔAla(Z-3-ureido)][X1]; lactam 1-C), for which the outcome in experiment [1] and in experiment [6] was inactive. Further, the activity change, negative = inhibition in experiment [9] was -11.1%. Besides, in [5], the Potency result is “inactive”.

For the molecule `CN[C@H]1[C@H](O)[C@@H](O[C@@H]2[C@H](O)[C@@H](O[C@H]3OC(CN)=CC[C@H]3N)[C@@H](N)C[C@H]2N)OC[C@@]1(C)O`, the molecule was called inactive in [1] and in [6]. Also, in experiment [9], the activity change, negative = inhibition was -17.3%. Further, the Potency in experiment [3] and in [4] was above 20.6 µM throughout. The Potency entry (in experiment [5]; in experiment [7]; in [8]; with 7G8; in the experiment with ATS95; with CP203) was “inactive” in each case. The Potency result in the experiment with DIV14 and in the experiment with GB4 was “inactive” in each case.

On to `CCN(CCCCOC(=O)c1ccc(OC)c(OC)c1)[C@@H](C)Cc1ccc(OC)cc1`, for which the result in [1] and in [2] was inactive. The Potency in [3] was above 20.6 µM. For the same molecule, the Potency entry (in [5]; in experiment [8]; in the experiment with GB4) was “inactive” in each case.

`CC(C)C1CCC(C(=O)NC(Cc2ccccc2)C(=O)O)CC1` (configuration not stated): the Potency result (in experiment [10]; in experiment [11]; in experiment [12]; in [7]; in [8]; in the experiment with 7G8) was “inactive” each time. The Potency result in the experiment with ATS95, in the experiment on CP203, with DIV14 and in the experiment with GB4 was “inactive” in each case.

As for `CC1(C)SC2C(N3C(=O)C(c4ccccc4)NC3(C)C)C(=O)N2C1C(=O)O` (configuration not stated), the Potency entry (in [10]; in experiment [11]; in experiment [12]; in [7]; in experiment [8]; in the experiment on 7G8) was “inactive” in each case. In addition, the Potency entry in the experiment with ATS95, in the experiment with CP203, in the experiment on DIV14 and in the experiment with GB4 was “inactive” in each case.
